Data: PubChem BioAssay AID504621 (Broad Institute, 2011)
The whole screen tested about 310,000 compounds, of which about 970 (0.31%) were called active.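 The calls were made as follows: active = every replicate shows inhibition above about 80%, whatever the replicate mean (limit read from the data); inconclusive = mean inhibition reaches the set limit but some replicate falls short; inactive = the rest.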 The full list was thinned out, with actives kept by preference.

test: reduced ATP signal of yeast carrying P. falciparum Hsp90 – S. cerevisiae, BacTiter-Glo luminescence, single point, set 2, antimalarial PfHsp90 inhibitor project, primary screen (AID 504621);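 also: yeast relying on Plasmodium falciparum Hsp90 in place of its own; 0% = DMSO neutral controls and 100% = 20 µM radicicol positive controls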; details: S. cerevisiae expressing PfHsp90, growth, 48 h, at 9.4 µM, hits give high values, yeast lacking PDR1 and PDR3 efflux regulators

inhibition, active:
O=[N+]([O-])/C=C/c1ccc2c(ccn2Cc2ccccc2)c1 104%, Cc1cccc(C)c1NC(=O)C(Cl)C(=O)c1ccccc1 (stereo not given) 106%, Oc1c(CN2CCN(c3ccc(F)cc3)CC2)cc(Cl)c2cccnc12 136%, O=C(Nc1ccccc1)c1nnsc1S(=O)(=O)c1ccc(Cl)cc1 126%, COc1ccc2c(c1)c(=Cc1ccc(N(C)C)cc1)c1cc(-c3ccccc3)[n+](C)n12 114%, CCN(C(=O)C1CCCN(c2nc(-c3ccc(OC)cc3)no2)C1)c1ccc(OC)cc1 (stereo not given) 103%, COc1ccc(C(C[N+](=O)[O-])n2nc(C)cc2C)cc1 (stereo not given) 104%, Oc1c(Cl)cc(Cl)c(Cl)c1Cc1c(O)c(Cl)cc(Cl)c1Cl 108%, Cc1cccc(NC(=O)c2nc(S(=O)(=O)Cc3ccccc3)ncc2Cl)c1 98.3%, O=C1C(Cl)=C(Oc2ccccc2)C(=O)c2ccccc21 104%, O=[N+]([O-])c1ccc(C=Nc2ccc(Cl)cc2Cl)s1 110%, COc1ccc(/C=C/C(=O)c2cc(Br)ccc(=O)c2O)cc1 99.7%, O=C(/C=C/c1ccc(Cl)c([N+](=O)[O-])c1)c1cccnc1 104%, CC(=NNC(=S)N1CCCCCC1)c1ccccn1 91.4%, CN(O)C(=S)c1ccccc1 104%, O=C(Nc1ccccc1Cl)/C(Cl)=C(\Cl)S(=O)c1ccccc1 (stereo not given) 127%, Cc1cc(N=Nc2ccc3ccccc3c2)ccc1O 107%

inhibition, inactive:
O=C(O)C(CCc1ccccn1)c1ccccc1 (stereo not given) -16%, COc1ccc(CCN2CC(C(=O)OCC(=O)NCc3ccccc3Cl)CC2=O)cc1OC (stereo not given) -2.54%, Cc1cccc(-c2oc3ccc(-c4ccc5c(c4)OCO5)cc3c2C#Cc2cncn2C)c1 -2.66%, COc1ccc2sc(-c3ccc(N(C)C)cc3)c(-c3ccc4cc[nH]c4c3)c2c1 -6.56%, CN(C)CCNC(=O)c1ccc(Cl)c2cc3ccccc3nc12 -3.1%, O=C(NC1=CC(=O)c2ccccc2C1=O)c1ccccc1 54.3%, CC(C=Cc1ccccc1)=NNS(=O)(=O)c1ccc([N+](=O)[O-])cc1 -1.29%, O=C(Cc1ccc(S(=O)(=O)N2CCOCC2)s1)Nc1ccc(Br)c(C(F)(F)F)c1 0.787%, COc1ccc(C(=O)N(C)Cc2ccc(OC)c(OC)c2OC)cc1S(=O)(=O)N1CCOCC1 5.5%, Oc1c(CN2CCCC2)cc(COCc2ccccc2)c2cccnc12 16.4%, S=c1[nH]nc(-c2cc(-c3ccccc3)n[nH]2)n1/N=C/c1c2ccccc2cc2ccccc12 -28.2%, Fc1ccccc1COc1cccc2cccnc12 5.74%, Cc1ccc(OCCCn2c(=O)oc3ccccc32)cc1 -16.3%, Cc1[nH]n(-c2ccccc2)c(=O)c1N=Nc1ccccc1C(=O)N1CCCCC1 9.24%, O=S(=O)(Cc1ccc(Cl)cc1Cl)c1ccc(Cl)cc1 -35.8%, CCN1CCC(O)(/C=C/c2ccc(C)cc2)C(C(=O)/C=C/c2ccc(C)cc2)C1 (stereo not given) 19.6%, OCCN1CCN(CCO)C1=S 15.3%, COc1ccccc1NC(=O)N(O)C1(C#N)CCCCC1 -17.6%, Cc1ccc(S(=O)(=O)c2cc3c(=O)n4cccc(C)c4nc3n(CCc3ccccc3)c2=N)cc1C 0.767%, COC(=O)Cn1cc(/C=C/[N+](=O)[O-])c2ccccc21 -17%, C/C(=N\NC(=O)c1ccccc1F)c1ccccn1 -13%, COc1ccc(S(=O)(=O)NC(C)C(=O)Nc2cccc([N+](=O)[O-])c2)cc1 (stereo not given) 4.61%, Cc1ccc(-c2csc(C(C#N)=C(O)CN3CCN(C(=O)c4ccco4)CC3)n2)cc1 4.72%, CSCCC(NC(=O)COc1ccccc1)C(=O)OCc1ccc(Cl)cc1 (stereo not given) 6.52%, CC(CN1CCOCC1)OC(=O)c1ccc(Cl)cc1Cl (stereo not given) -17.2%, Oc1[nH]c2ccccc2c1N=Nc1c(F)c(F)c(F)c(F)c1F -34.3%, CCOC(=O)c1ccc(N2C(=O)CC(N3CC(C)OC(C)C3)C2=O)cc1 (stereo not given) 11.2%, CSc1ncnc2c1ncn2CC(=O)C1CCC2C3CCC4=CC(=O)CCC4(C)C3CCC12C (stereo not given) 17%, C=CCOC(=O)N1CCC2CC1c1cc(-c3ccc(OC)cc3)ccc12 (stereo not given) -3.16%, CCCN(CCC)S(=O)(=O)c1cc2c(cc1Br)CCN2C(=O)CC -17.7%, O=C(Cc1ccccc1)n1nc(-c2ccccc2)nc1NCc1ccco1 -9.78%, O=C(/C=C/c1ccc(Cl)c([N+](=O)[O-])c1)c1ccc(O)cc1 12.9%, CSc1nnc(NC(=O)c2nc(S(=O)(=O)Cc3ccc(C)cc3)ncc2Cl)s1 11.8%, c1ccc2sc(NN=C3CCCC3)nc2c1 7.45%, CCOC(=O)[C@H]1[C@H]2COc3ccc(Br)cc3[C@@H]2N2C(=O)CN(C)C(=O)[C@@]12C 3.33%, Cn1nccc1C(=O)N1CCCC(C(=O)c2ccc(Oc3ccccc3)cc2)C1 (stereo not given) -45.9%, COCC(=O)N(C)[C@H]1C[C@H]2c3cc(Oc4ccccc4C)ccc3CCN2C(=O)[C@H]1[C@H](C)O -8.3%, CC(=O)Nc1ccc(S(=O)(=O)Nc2ccc(N3CCCCC3)cc2)cc1 26.6%, COc1ccc(CC(=O)NC(C)c2ccc(Cl)c(Cl)c2)cc1S(=O)(=O)N1CCOCC1 (stereo not given) 15.2%, O=C(Nc1ccccc1Cl)O/N=C(/c1ccccc1)c1ccccn1 9.66%, Cc1cccc(C)c1NC(=O)C(c1ccccc1)N1CC(=O)Nc2ccccc21 (stereo not given) -3.52%, O=[N+]([O-])c1ccc(C=NN=Cc2ccc([N+](=O)[O-])cc2)cc1 -1.39%, CCCCCCCCCCOC(=O)Cn1c(COc2cccc(OC)c2)[n+](C)c2ccccc21 -14.9%, Cc1c(NS(=O)(=O)c2cccc(C(=O)Nc3ccc(SC(F)F)cc3)c2)c(=O)n(-c2ccccc2)n1C -2.76%, c1ccc(CCc2ccccn2)cc1 12.1%, O=C(Nc1nnc(CCOCCOCCc2nnc(NC(=O)c3ccco3)s2)s1)c1ccco1 4.41%, COC1C(CO)OC(n2cnc3c(=S)nc(N)[nH]c32)C1O (stereo not given) 24.5%, COc1ccc2c(c1)C(=O)CC(c1ccccc1)O2 (stereo not given) -30%, O=C(O)CC1=C(Nc2ccccc2)C(=O)N(c2ccccc2)C1c1ccc(Cl)cc1 (stereo not given) -10.5%, CN(C(=O)c1cccc(NC(=O)Cc2ccc(NC(=O)C3CCCN(C(=O)C4CCCC4)C3)cc2)c1)C1CCC1 (stereo not given) 3.19%, O=C(Cc1nc2ccccc2[nH]c1=O)c1ccc(Cl)cc1 -1.68%, O=[N+]([O-])c1ccc(N=NNc2ccc([N+](=O)[O-])cc2)cc1 -30.4%, c1ccc(NCc2cccc3ccccc23)nc1 3.43%, O=C(CN1C(=O)NC2(CCCCCCC2)C1=O)NCc1ccc(F)cc1 12.2%, CC(C)c1ccc(C=NNc2ccc([N+](=O)[O-])cn2)cc1 -14.5%, C/C(=N\Nc1ccc(Cl)nn1)c1ccccc1O 2.56%, COc1ccc(Cl)cc1C=CC=Nc1ccc(S(N)(=O)=O)cc1 4.35%, CCCCNC(=O)C(C)N(CCN(C)C)C(=O)CCCN1C(=O)NC(c2ccc(Cl)cc2)C(C(=O)OCc2ccccc2)=C1C (stereo not given) -3.34%, Cc1nnsc1C(=O)N/N=C/c1ccccc1Cl 1.6%, Cc1ccc(S(=O)(=O)N2CCN(C(=O)COC(=O)/C=C/c3cccc(Cl)c3)CC2)c(C)c1 4.86%, N#CC1=C(N)Oc2cc(N)ccc2C1c1ccccc1 (stereo not given) -6.35%, CC(=O)Oc1ccc2c(c1)C(=O)c1ccccc1C2=O 6.15%, Cc1cc2c(cc1C)NC1(C[C@H]3CCC(=O)N4CC[C@@H](C1)[C@@H]34)C(=NC(C)(C)CC(C)(C)C)N2 (stereo not given in full) 3.65%, CC1=CC(=NNS(=O)(=O)c2ccc([N+](=O)[O-])cc2)CC(C)(C)C1 -10.2%, O=C(CSc1ccc(-c2ccco2)nn1)Nc1cccc(F)c1 -6.54%, CN(CC(=O)O)C(=O)c1ccccc1 28.8%, COc1ccc(/C=C/C(=O)c2ccc(OC)cc2O)cc1 3.31%, CCCCC(=O)Nc1ccc(C(=O)Nc2cc(C(F)(F)F)ccc2Cl)cc1 -1.45%, O=C(Nc1ccc(S(=O)(=O)N2CCOCC2)cc1)C1CCN(S(=O)(=O)c2ccc(Cl)cc2)CC1 -11.4%, COC[C@@H]1NS(=O)(=O)c2ccc(Br)cc2O[C@H]1c1ccccc1 -9.7%, COc1ccc(CCC(=O)Nc2ccc(Cl)c(S(=O)(=O)N3CCOCC3)c2)cc1OC -12.1%, CN(C)C(=S)N=c1ssc(=S)n1Cc1ccco1 -41.1%, CCCCN(C(=O)CSCc1ccc(C)cc1)c1c(N)n(Cc2ccccc2)c(=O)[nH]c1=O -17.2%
